Article PMC5540273 (PLoS ONE, 2017)

How the values were obtained:
Details in all cases: concentration: 1 μM, replicates: in singlicate; n = 1
[1] = system: T1, LKB1
T1 construct: gene STK11

[2] = system: T2, LOK
T2 construct: gene STK10

[3] = system: LRRK2
[4] = system: LTK
[5] = system: LYN
[6] = system: T3, LZK
T3 construct: gene MAP3K13

[7] = system: MAK
[8] = system: MAP3K15
[9] = system: MAP3K1
[10] = system: MAP3K2
[11] = system: MAP3K3
[12] = system: MAP3K4
[13] = system: MAP4K2
[14] = system: MAP4K3
[15] = system: MAP4K4
[16] = system: MAP4K5
[17] = system: MAPKAPK2
[18] = system: MAPKAPK5
[19] = system: MARK1
[20] = system: MARK2
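Also: KINOMEscan kinase panel screen.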

COc1ccc(NC(=O)Nc2ccc(C)c(-c3ccc(C(=O)Nc4ccncc4)cc3)c2)cc1 [GSK1398475]
%Inh [1]: 0% | %Inh [2]: 0% | %Inh [3]: 0% | %Inh [4]: 7% | %Inh [5]: 34% | %Inh [6]: 0% | %Inh [7]: 10% | %Inh [8]: 0% | %Inh [9]: 0% | %Inh [10]: 0% | %Inh [11]: 0% | %Inh [12]: 0% | %Inh [13]: 0% | %Inh [14]: 0% | %Inh [15]: 0% | %Inh [16]: 0% | %Inh [17]: 6% | %Inh [18]: 0% | %Inh [19]: 0% | %Inh [20]: 0%

Clc1cccc(-c2nc(Nc3ccncc3)c3ccccc3n2)c1 [GW873004]
%Inh [1]: 28% | %Inh [2]: 59% | %Inh [3]: 0% | %Inh [4]: 6% | %Inh [5]: 0% | %Inh [6]: 0% | %Inh [7]: 0% | %Inh [8]: 0% | %Inh [9]: 0% | %Inh [10]: 0% | %Inh [11]: 20% | %Inh [12]: 23% | %Inh [13]: 0% | %Inh [14]: 0% | %Inh [15]: 17% | %Inh [16]: 3% | %Inh [17]: 0% | %Inh [18]: 0% | %Inh [19]: 0% | %Inh [20]: 0%

Fc1cccc(COc2ccc(Nc3ncnc4cc[nH]c34)cc2Cl)c1
%Inh [1]: 0% | %Inh [2]: 29% | %Inh [3]: 9% | %Inh [4]: 18% | %Inh [5]: 0% | %Inh [6]: 20% | %Inh [7]: 9% | %Inh [8]: 50% | %Inh [9]: 21% | %Inh [10]: 11% | %Inh [11]: 0% | %Inh [12]: 4% | %Inh [13]: 0% | %Inh [14]: 0% | %Inh [15]: 21% | %Inh [16]: 7% | %Inh [17]: 4% | %Inh [18]: 26% | %Inh [19]: 0% | %Inh [20]: 36%

Clc1ccc(-c2cc(-c3c[nH]nc3-c3ccccn3)ccn2)cc1 [GW681251]
%Inh [1]: 0% | %Inh [2]: 30% | %Inh [3]: 46% | %Inh [4]: 0% | %Inh [5]: 0% | %Inh [6]: 0% | %Inh [7]: 14% | %Inh [8]: 0% | %Inh [9]: 26% | %Inh [10]: 3% | %Inh [11]: 0% | %Inh [12]: 19% | %Inh [13]: 0% | %Inh [14]: 0% | %Inh [15]: 63% | %Inh [16]: 18% | %Inh [17]: 13% | %Inh [18]: 0% | %Inh [19]: 0% | %Inh [20]: 0%

Fc1cccc(COc2ccc(Nc3ncnc4nn5ccccc5c34)cc2Cl)c1 [GW689066]
%Inh [1]: 14% | %Inh [2]: 0% | %Inh [3]: 31% | %Inh [4]: 0% | %Inh [5]: 0% | %Inh [6]: 16% | %Inh [7]: 0% | %Inh [8]: 0% | %Inh [9]: 0% | %Inh [10]: 8% | %Inh [11]: 0% | %Inh [12]: 0% | %Inh [13]: 0% | %Inh [14]: 0% | %Inh [15]: 0% | %Inh [16]: 0% | %Inh [17]: 4% | %Inh [18]: 0% | %Inh [19]: 0% | %Inh [20]: 0%

FC(F)(F)c1ccc(-c2nn3ncccc3c2-c2ccnc(Nc3cccc(C(F)(F)F)c3)n2)cc1 [GW828205]
%Inh [1]: 0% | %Inh [2]: 16% | %Inh [3]: 17% | %Inh [4]: 0% | %Inh [5]: 0% | %Inh [6]: 0% | %Inh [7]: 22% | %Inh [8]: 0% | %Inh [9]: 0% | %Inh [10]: 0% | %Inh [11]: 21% | %Inh [12]: 8% | %Inh [13]: 0% | %Inh [14]: 0% | %Inh [15]: 4% | %Inh [16]: 0% | %Inh [17]: 0% | %Inh [18]: 0% | %Inh [19]: 3% | %Inh [20]: 0%

c1ccc(-c2ccc3c(-c4ccnc(Nc5ccc6c(c5)OCCO6)n4)cnn3n2)cc1 [GW818941]
%Inh [1]: 0% | %Inh [2]: 17% | %Inh [3]: 29% | %Inh [4]: 0% | %Inh [5]: 0% | %Inh [6]: 0% | %Inh [7]: 100% | %Inh [8]: 11% | %Inh [9]: 1% | %Inh [10]: 0% | %Inh [11]: 0% | %Inh [12]: 14% | %Inh [13]: 6% | %Inh [14]: 4% | %Inh [15]: 23% | %Inh [16]: 20% | %Inh [17]: 5% | %Inh [18]: 13% | %Inh [19]: 0% | %Inh [20]: 0%

CCc1nc(-c2cccc(C)c2)c(-c2ccnc(NC(=O)c3ccccc3)c2)s1
%Inh [1]: 0% | %Inh [2]: 11% | %Inh [3]: 3% | %Inh [4]: 10% | %Inh [5]: 8% | %Inh [6]: 42% | %Inh [7]: 16% | %Inh [8]: 2% | %Inh [9]: 2% | %Inh [10]: 0% | %Inh [11]: 22% | %Inh [12]: 0% | %Inh [13]: 0% | %Inh [14]: 0% | %Inh [16]: 0% | %Inh [17]: 0% | %Inh [18]: 0% | %Inh [20]: 0%

O=C(NCCCN1CCCC1=O)c1cnc(NCc2cc(Cl)ccc2Cl)nc1NC1CCNCC1
%Inh [1]: 0% | %Inh [2]: 4% | %Inh [3]: 0% | %Inh [4]: 0% | %Inh [5]: 1% | %Inh [6]: 0% | %Inh [7]: 84% | %Inh [8]: 0% | %Inh [9]: 0% | %Inh [10]: 79% | %Inh [11]: 57% | %Inh [12]: 12% | %Inh [13]: 0% | %Inh [14]: 16% | %Inh [15]: 0% | %Inh [16]: 19% | %Inh [17]: 0% | %Inh [18]: 0% | %Inh [19]: 0% | %Inh [20]: 0%

O=C(Nc1n[nH]c2nc(-c3ccco3)c(Br)cc12)c1ccc(CN2CCCC2)cc1.O=C(O)[C@H](O)[C@@H](O)C(=O)O [SB-742352]
%Inh [1]: 0% | %Inh [2]: 14% | %Inh [3]: 0% | %Inh [4]: 21% | %Inh [5]: 50% | %Inh [6]: 0% | %Inh [7]: 20% | %Inh [8]: 0% | %Inh [9]: 0% | %Inh [10]: 0% | %Inh [11]: 0% | %Inh [12]: 4% | %Inh [13]: 34% | %Inh [14]: 0% | %Inh [15]: 4% | %Inh [16]: 24% | %Inh [17]: 0% | %Inh [18]: 0% | %Inh [19]: 0% | %Inh [20]: 1%

Cl.Cl.c1ccc(-c2cc3ccncc3cc2OC2CCNCC2)cc1 [GSK1122999]
%Inh [1]: 3% | %Inh [2]: 0% | %Inh [3]: 0% | %Inh [4]: 24% | %Inh [5]: 38% | %Inh [6]: 0% | %Inh [7]: 28% | %Inh [8]: 0% | %Inh [9]: 19% | %Inh [10]: 13% | %Inh [11]: 0% | %Inh [12]: 18% | %Inh [13]: 0% | %Inh [14]: 0% | %Inh [15]: 10% | %Inh [16]: 0% | %Inh [17]: 25% | %Inh [18]: 0% | %Inh [19]: 0% | %Inh [20]: 0%

CC(C)N1CCC(n2cnc(-c3ccc(F)cc3)c2-c2ccnc(N)n2)CC1 [SB-223132]
%Inh [1]: 0% | %Inh [2]: 0% | %Inh [3]: 28% | %Inh [4]: 2% | %Inh [5]: 22% | %Inh [6]: 0% | %Inh [7]: 0% | %Inh [8]: 0% | %Inh [9]: 0% | %Inh [10]: 0% | %Inh [11]: 0% | %Inh [12]: 26% | %Inh [13]: 0% | %Inh [14]: 0% | %Inh [15]: 0% | %Inh [16]: 0% | %Inh [17]: 1% | %Inh [18]: 0% | %Inh [19]: 0% | %Inh [20]: 0%

OCCOCCn1ccc2ncnc(Nc3ccc(Oc4cccc(Cl)c4)c(Cl)c3)c21
%Inh [1]: 24% | %Inh [2]: 74% | %Inh [3]: 0% | %Inh [4]: 0% | %Inh [5]: 19% | %Inh [6]: 0% | %Inh [7]: 0% | %Inh [8]: 0% | %Inh [9]: 0% | %Inh [10]: 0% | %Inh [11]: 0% | %Inh [12]: 0% | %Inh [13]: 0% | %Inh [14]: 0% | %Inh [15]: 0% | %Inh [16]: 0% | %Inh [17]: 0% | %Inh [18]: 0% | %Inh [19]: 25% | %Inh [20]: 0%

Nc1nc(-c2ccc3c(N)n[nH]c3c2)cc(N2CCCCC2)n1 [GSK2228768]
%Inh [1]: 0% | %Inh [2]: 0% | %Inh [3]: 0% | %Inh [4]: 0% | %Inh [5]: 0% | %Inh [6]: 0% | %Inh [7]: 17% | %Inh [8]: 0% | %Inh [9]: 0% | %Inh [10]: 0% | %Inh [11]: 0% | %Inh [12]: 2% | %Inh [13]: 0% | %Inh [14]: 0% | %Inh [15]: 0% | %Inh [16]: 0% | %Inh [17]: 3% | %Inh [18]: 0% | %Inh [19]: 0% | %Inh [20]: 0%

Cl.Fc1ccccc1COc1ccc(Nc2ncnc3ccc(-c4nnc(C(F)(F)F)o4)cc23)cc1Cl [GW424170]
%Inh [1]: 12% | %Inh [2]: 0% | %Inh [3]: 0% | %Inh [4]: 0% | %Inh [5]: 0% | %Inh [6]: 0% | %Inh [7]: 10% | %Inh [8]: 0% | %Inh [9]: 0% | %Inh [10]: 0% | %Inh [11]: 0% | %Inh [12]: 15% | %Inh [13]: 0% | %Inh [14]: 0% | %Inh [15]: 0% | %Inh [16]: 0% | %Inh [17]: 0% | %Inh [18]: 0% | %Inh [19]: 0% | %Inh [20]: 0%

Fc1cccc(COc2ccc(Nc3ncnc4sc(-c5ccc[nH]5)cc34)cc2Cl)c1 [GW707818]
%Inh [1]: 17% | %Inh [2]: 28% | %Inh [3]: 0% | %Inh [4]: 1% | %Inh [5]: 0% | %Inh [6]: 82% | %Inh [7]: 36% | %Inh [8]: 0% | %Inh [9]: 4% | %Inh [10]: 0% | %Inh [11]: 0% | %Inh [12]: 11% | %Inh [13]: 7% | %Inh [14]: 4% | %Inh [15]: 5% | %Inh [16]: 3% | %Inh [17]: 9% | %Inh [18]: 0% | %Inh [19]: 12% | %Inh [20]: 1%

COc1ccc(Nc2nccc(N3CCC(NC(=O)Nc4ccc5c(c4)OCO5)C3)n2)cc1 (centres unmarked) [GSK1379745]
%Inh [1]: 4% | %Inh [2]: 0% | %Inh [3]: 1% | %Inh [4]: 18% | %Inh [5]: 1% | %Inh [6]: 39% | %Inh [7]: 20% | %Inh [8]: 3% | %Inh [9]: 12% | %Inh [10]: 14% | %Inh [11]: 0% | %Inh [12]: 15% | %Inh [13]: 0% | %Inh [14]: 5% | %Inh [15]: 5% | %Inh [16]: 4% | %Inh [17]: 17% | %Inh [18]: 0% | %Inh [19]: 0% | %Inh [20]: 0%
